# This is part of a sample that, as a whole, favours compounds with a hit. Of some 83,000 tested, about 20% had one in any assay.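 Assay: single dose, 48 h. Readout: percent growth (0 = no net growth; negative = cell death). Active: <10.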 Unmarked numbers belong to inactive results. The source made the active and inactive calls.
# Key:
# Assay in all cases: NCI-60 one-dose screen, 48 h (100 = growth as untreated, 0 = no growth, -100 = all killed)
# Details in all cases: 10 µM unless noted
# NCI-H23 lung = system: NCI-H23 lung
# NCI-H226 lung = system: NCI-H226 lung
# NCI-H322M lung = system: NCI-H322M lung
# HOP-62 NSCLC = system: HOP-62 NSCLC
# NCI-H460 lung = system: NCI-H460 lung
# HOP-92 NSCLC = system: HOP-92 NSCLC
# NCI-H522 lung = system: NCI-H522 lung
# A549/ATCC NSCLC = system: A549/ATCC NSCLC
# 786-0 renal = system: 786-0 renal
# COLO 205 colon = system: COLO 205 colon
# DU-145 prostate = system: DU-145 prostate
# K-562 leukemia = system: K-562 leukemia
# MALME-3M melanoma = system: MALME-3M melanoma
# MDA-MB-231 breast = system: MDA-MB-231 breast
# RXF 393 renal = system: RXF 393 renal
# SF-268 CNS = system: SF-268 CNS
# SF-295 CNS = system: SF-295 CNS
# SF-539 CNS = system: SF-539 CNS
# UACC-257 melanoma = system: UACC-257 melanoma
# M14 melanoma = system: M14 melanoma
Structure (SMILES),growth (NCI-H23 lung),growth (NCI-H226 lung),growth (NCI-H322M lung),growth (HOP-62 NSCLC),growth (NCI-H460 lung),growth (HOP-92 NSCLC),growth (NCI-H522 lung),growth (A549/ATCC NSCLC),growth (786-0 renal),growth (COLO 205 colon),growth (DU-145 prostate),growth (K-562 leukemia),growth (MALME-3M melanoma),growth (MDA-MB-231 breast),growth (RXF 393 renal),growth (SF-268 CNS),growth (SF-295 CNS),growth (SF-539 CNS),growth (UACC-257 melanoma),growth (M14 melanoma)
O=C(N/N=C/c1ccccc1O)c1ccccc1Nc1ccnc(C(F)(F)F)c1,30.2%,-11.7% (active),13.1%,-5.32% (active),-13.2% (active),7.01% (active),24%,10.4%,0.0938% (active),14.7%,27.3%,17.7%,-0.966% (active),40.4%,18.7%,14.6%,7.17% (active),0.988% (active),-0.662% (active),-14.3% (active)
O=[N+]([O-])c1ccc(Nc2nc(NCCN3CCOCC3)ncc2[N+](=O)[O-])cc1,89.9%,92%,85%,96%,94.4%,89.9%,72.6%,98.9%,92.6%,97.1%,92.5%,103%,91%,95.8%,63%,93.8%,98.6%,93.9%,109%,95%
Cc1ccccc1COc1ccc(-c2ccnn2-c2ccc(Cl)cc2)cc1,76.6%,70.3%,96.9%,49.3%,58.3%,74.2%,29.1%,49.6%,82.8%,71.2%,88.1%,13.7%,67.2%,84.2%,60.3%,80.5%,53.1%,71.8%,75.7%,39%
CCCOc1ccc2nc(NC(=O)OC)[nH]c2c1,21.9%,8.05% (active),49.9%,33.6%,3.52% (active),37.9%,-32.7% (active),12.8%,32.6%,3.31% (active),0.47% (active),16.1%,38%,-1.41% (active),18.2%,26.2%,-5.89% (active),7.37% (active),47.3%,2.83% (active)
COc1cc2c(cc1-c1c(C)noc1C)ncc1nc(C3CCCC3)n([C@H](C)COC(F)F)c12,53.7%,48.1%,46.6%,32%,51%,20%,22.6%,31.6%,45.9%,23.9%,67.7%,23.5%,71.1%,44.6%,48.6%,62.6%,50.3%,38.5%,32.1%,40.9%
COc1ccc(C(=O)COc2ccc(/C=C3\COc4ccc(OC)cc4C3=O)cc2)cc1,77.6%,85.9%,96.1%,110%,104%,77.7%,70.1%,77.9%,90.5%,122%,107%,33.7%,90.2%,106%,21.7%,112%,144%,105%,29.2%,95%
CSc1nc2c(c(=O)[nH]1)C1(C(=O)Nc3ccccc31)c1c(nc(SC)[nH]c1=O)N2,105%,94.9%,92.5%,113%,103%,98.8%,123%,100%,103%,109%,105%,112%,93.7%,107%,103%,98.2%,103%,102%,104%,97.2%
